# Test results as given in PubChem BioAssay.
# “And” between values parts separate entries of the source, which are not always exact repeats. Equal values may be shown once. Inconclusive results are not listed. The source made the active and inactive calls. Rule as the data show it, unless noted: active = inhibition above about 80%; inactive = the rest.
# Legend:
# [1] = GFP-Q80 aggregate reduction, neuronal-like cells, cell-based, NGF-treated PC12, GFPQ80 (AID 1614); conditions: PC12 NGF-treated GFP-polyQ80 inclusion reduction;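 also: lower means fewer inclusions and 0 means no inclusions at all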
# [2] = P. berghei load reduction in hepatocytes – cell-based, HepG2, luciferase luminescence, HepG2 viability, primary screen (AID 624349; in the data active = parasite load remaining mostly below about 12%, no sharp cut-off; inactive = mostly above about 10%;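 also: 100% = mean of DMSO negative control wells on the same plate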); conditions: P. berghei liver stage in HepG2, luciferase luminescence, concentration not given here; parasite load remaining: stronger effect = lower value; viability: measured here: HepG2 viability without parasites
# [3] = viability loss in pontine glioma line – cell-based, SU-DIPG-XVII, MIPE5.0, CellTiter-Glo, qHTS, dose response (AID 1347060; cut-off not given, nearly all actives have AC50 up to about 26 µM); conditions: CellTiter-Glo ATP luminescence
# [4] = viability loss in pontine glioma line – cell-based, SU-DIPG-XIII, MIPE4.0, CellTiter-Glo, qHTS, dose response (AID 1347061; cut-off not given, nearly all actives have AC50 up to about 37 µM;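 also: cells exposed to compound for 48 hours before readout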); conditions: CellTiter-Glo ATP luminescence
# [5] = viability loss in pontine glioma line – cell-based, JHH-DIPG-1, MIPE4.0, CellTiter-Glo, qHTS, dose response (AID 1347062; cut-off not given, nearly all actives have AC50 up to about 27 µM); conditions: JHH-DIPG-1 viability, CellTiter-Glo ATP luminescence
# [6] = viability loss in pontine glioma line – cell-based, SU-DIPG-IV, MIPE4.0, CellTiter-Glo, qHTS, dose response (AID 1347063; cut-off not given, nearly all actives have AC50 up to about 30 µM;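 also: compound exposure lasted 48 hours before the viability readout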); conditions: CellTiter-Glo ATP luminescence
# [7] = growth inhibition of DIPG cells – cell-based, MIPE4.0 library, CellTiter-Glo luminescence, qHTS (AID 1347066; cut-off not given, nearly all actives have AC50 up to about 30 µM;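 also: cells exposed to compound for 48 hours before readout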); conditions: SU-DIPG-VI viability, CellTiter-Glo ATP luminescence
# [8] = JHH-DIPG-1 glioma cell viability, MIPE5.0 library, CellTiter-Glo luminescence, qHTS (AID 1347067; cut-off not given, nearly all actives have AC50 up to about 26 µM;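 also: cells exposed to compound for 48 hours before readout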); conditions: JHH-DIPG-1 glioma viability, CellTiter-Glo ATP luminescence
# [9] = growth inhibition of DIPG cells – cell-based, MIPE5.0 library, qHTS (AID 1347068; cut-off not given, nearly all actives have IC50 up to about 30 µM); conditions: SU-DIPG-XXV viability
# [10] = growth inhibition, single agent or in combination, cell-based, chromothripsis tumors, cisplatin or BGB combos (AID 1671449); conditions: LFS_MB_P medulloblastoma cells;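 also: cells exposed for 96 hours; 0% = vehicle DMSO and 100% = killing by high DMSO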
# [11] = growth inhibition, single agent and combos, cell-based, chromothripsis tumors, cisplatin or BGB combos (AID 1671450); conditions: HDN33 neuroblastoma cells, stronger effect = higher value;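 also: cells exposed to compound for four days; 0% = vehicle DMSO and 100% = cell killing by high DMSO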
# [12] = growth inhibition, single agents and combos, HTB85, cell-based, BGB or cisplatin IC20 combos, synergistic combos for chromothripsis tumors (AID 1671453); conditions: HTB85 osteosarcoma cells, drug combinations, stronger effect = higher value;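 also: cells exposed for 96 hours before readout; 0% = vehicle DMSO and 100% = high DMSO killing control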
# [13] = growth inhibition, MDA-MB-436, cell-based, BGB or cisplatin combos, synergistic combos for chromothripsis tumors (AID 1671458; call rule not given here;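 also: cells exposed for 96 hours; 0% = vehicle DMSO and 100% = killing by high DMSO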); conditions: MDA-MB-436 breast carcinoma growth inhibition, drug combinations, stronger effect = higher value
# [14] = BT084 cell growth, single and combined drugs, ICGC_MB145, cisplatin and BGB IC40 combos (AID 1671461); conditions: BT084 medulloblastoma cells, drug combinations, stronger effect = higher value;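 also: cells exposed to drugs for 96 hours; 0% = vehicle DMSO and 100% = high DMSO full killing control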
# [15] = RCMB18 cell growth, single agent and combined, cisplatin and BGB IC40 combos (AID 1671462); conditions: RCMB18 medulloblastoma cells, stronger effect = higher value;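 also: cells exposed to compound for four days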
# [16] = CRL1545 cell growth, single agent and combined, cisplatin and BGB IC20 combos (AID 1671464); conditions: CRL1545 osteosarcoma cells, stronger effect = higher value;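 also: cells exposed to compound for 96 hours before readout; 0% = vehicle DMSO and 100% = high DMSO killing control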
# [17] = at 0.5 µM, stronger effect = higher value
# [18] = measured here: combination with BGB IC20, at 0.005 µM
# [19] = measured here: combination with BGB IC40, at 0.005 µM
# [20] = measured here: combination with BGB IC40, at 0.05 µM
# [21] = measured here: combination with cisplatin, at 0.5 µM, stronger effect = higher value
# [22] = measured here: combination with cisplatin, at 5 µM, stronger effect = higher value
# [23] = measured here: with BGB IC20 combination, at 0.5 µM
# [24] = measured here: with cisplatin IC20 combination, at 0.5 µM
# [25] = measured here: with BGB IC20, at 0.5 µM
# [26] = measured here: with BGB IC20, at 5 µM
# [27] = measured here: with cisplatin IC20, at 0.5 µM
# [28] = measured here: with cisplatin IC20, at 5 µM
# [29] = measured here: BGB combination, at 0.5 µM
# [30] = measured here: BGB combination, at 5 µM
# [31] = measured here: cisplatin combination, at 0.5 µM
# [32] = measured here: cisplatin combination, at 5 µM
# [33] = cisplatin combination, at 0.5 µM
# [34] = measured here: BGB IC40 combination 0.05 uM, at 0.05 µM
# [35] = measured here: BGB IC40 combination, at 0.05 µM
# [36] = measured here: combination with cisplatin, at 0.5 µM
smiles,measurement,setting,value
CS(=O)(=O)OCCCCOS(C)(=O)=O,inclusion score,[1],2
same,parasite load remaining,[2],46.8% (inactive) and 102% (inactive) and 58% (inactive)
same,viability,[2],95.5% and 78.8% and 98.1%
same,outcome,[3],inactive
same,outcome,[4],inactive
same,outcome,[5],inactive
same,outcome,[6],inactive
same,outcome,[7],inactive
same,outcome,[8],inactive
same,outcome,[9],inactive
same,inhibition,[10]; [17],-1.82% (inactive) and -6.92% (inactive)
same,inhibition,[10]; [18],-22.1% and -20.3%
same,inhibition,[10]; [19],-24.6% and 29.3%
same,inhibition,[10]; [20],-40.6% and 3.42%
same,inhibition,[10]; [21],1.85% and -16.8%
same,inhibition,[10]; [22],-55.6% and 0.647%
same,inhibition,"[11]; BGB combo, at 5 µM",-31.6% and -3.19%
same,inhibition,[11]; at 0.5 µM,-10.4% (inactive) and -1.57% (inactive)
same,inhibition,"[11]; cisplatin combo, at 5 µM",-3.41% and -6.58%
same,inhibition,[11]; [23],-9.64% and 2.06%
same,inhibition,[11]; [24],-8.9% and -4.87%
same,inhibition,"[11]; single agent, at 5 µM",0.973% and 14.4%
same,inhibition,[12]; at 0.5 µM,-4.73% (inactive) and 3.45% (inactive)
same,inhibition,[12]; [25],-9.57% and -1.65%
same,inhibition,[12]; [26],-6.08% and 4.44%
same,inhibition,[12]; [27],-0.002% and 1.89%
same,inhibition,[12]; [28],-32.8% and 17%
same,inhibition,"[12]; single agent, at 5 µM",-0.247% and 3.08%
same,inhibition,[13]; at 0.5 µM,-11.8% (inactive) and -10.9% (inactive)
same,inhibition,[13]; [29],-20.7% and -8.16%
same,inhibition,[13]; [30],10.5% and 6.58%
same,inhibition,[13]; [31],-15.8% and -27%
same,inhibition,[13]; [32],-17.4% and 2.99%
same,inhibition,[14]; at 0.5 µM,3.5% (inactive) and 8.55% (inactive)
same,inhibition,[14]; [33],-11.9% and 10.4%
same,inhibition,"[14]; cisplatin combination, at 5 µM",13.1% and -35.4%
same,inhibition,[14]; [34],-26.6% and 22.9%
same,inhibition,"[14]; single agent, at 5 µM",10.9% and -3.7%
same,inhibition,[15]; at 0.5 µM,-11.1% (inactive) and -2.44% (inactive)
same,inhibition,"[15]; cisplatin combo, at 5 µM",-65.6% and 7.8%
same,inhibition,[15]; [35],-1.43% and 7.53%
same,inhibition,[15]; [36],-15.9% and -14.5%
same,inhibition,"[15]; single agent, at 5 µM",-7.92% and -9.74%
same,inhibition,[16]; at 0.5 µM,-1.43% (inactive) and -28.8% (inactive)
same,inhibition,[16]; [23],-7.16% and 14.9%
same,inhibition,[16]; [24],-0.178% and -50.7%
same,inhibition,"[16]; single agent, at 0.05 µM",-16.2% and -23.2%
same,inhibition,"[16]; single agent, at 5 µM",-7.55% and 21.7%
O=C(O)CCCc1ccccc1,parasite load remaining,[2],61.6% (inactive) and 72.5% (inactive)
same,viability,[2],96.6% and 102%
same,inhibition,[10]; [17],-32.4% (inactive)
same,inhibition,[10]; [18],-18.8%
same,inhibition,[10]; [19],-12.3%
same,inhibition,[10]; [20],-22.2%
same,inhibition,[10]; [21],-35%
same,inhibition,[10]; [22],-11.6%
same,inhibition,"[11]; BGB combo, at 5 µM",-16.9%
same,inhibition,[11]; at 0.5 µM,-18.6% (inactive)
same,inhibition,"[11]; cisplatin combo, at 5 µM",0.505%
same,inhibition,[11]; [23],-6.08%
same,inhibition,[11]; [24],-19.1%
same,inhibition,"[11]; single agent, at 5 µM",-3.58%
same,inhibition,[12]; at 0.5 µM,-13.7% (inactive)
same,inhibition,[12]; [25],-24.4%
same,inhibition,[12]; [26],-45.4%
same,inhibition,[12]; [27],-14.6%
same,inhibition,[12]; [28],-12.8%
same,inhibition,"[12]; single agent, at 5 µM",-16.3%
same,inhibition,[13]; at 0.5 µM,-11.5% (inactive)
same,inhibition,[13]; [29],-6.89%
same,inhibition,[13]; [30],-6.08%
same,inhibition,[13]; [31],-24.1%
same,inhibition,[13]; [32],-11.2%
same,inhibition,[14]; at 0.5 µM,-24.2% (inactive)
same,inhibition,[14]; [33],2.11%
same,inhibition,"[14]; cisplatin combination, at 5 µM",-2.13%
same,inhibition,[14]; [34],-5.38%
same,inhibition,"[14]; single agent, at 5 µM",-9.5%
same,inhibition,[15]; at 0.5 µM,-15.3% (inactive)
same,inhibition,"[15]; cisplatin combo, at 5 µM",-6.28%
same,inhibition,[15]; [35],-18%
same,inhibition,[15]; [36],-7.69%
same,inhibition,"[15]; single agent, at 5 µM",28.4%
same,inhibition,[16]; at 0.5 µM,-23.7% (inactive)
same,inhibition,[16]; [23],-4.31%
same,inhibition,[16]; [24],-36.4%
same,inhibition,"[16]; single agent, at 0.05 µM",-12.3%
same,inhibition,"[16]; single agent, at 5 µM",9.33%
